# From PubChem BioAssay
# Rows were chosen to be rich in hits. Some 32% of all compounds tested hit in one or more screens of this group.
# CYP2C19 inh = inhibitors of human CYP2C19; P33261; CYP2C19 Supersomes, luciferin-H EGE luminescence, 30 min; actives 21% (n = 96,000); inhibition, % at 5 µM;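 active = CYP2C19 inhibition above a set limit at 5 µM in the primary screen, cut at about 50% in these data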;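 note: plate controls were negative control wells for no effect and 2.5 mM tranylcypromine positive control for full effect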
# Target sequence (P33261 whole entry, looked up): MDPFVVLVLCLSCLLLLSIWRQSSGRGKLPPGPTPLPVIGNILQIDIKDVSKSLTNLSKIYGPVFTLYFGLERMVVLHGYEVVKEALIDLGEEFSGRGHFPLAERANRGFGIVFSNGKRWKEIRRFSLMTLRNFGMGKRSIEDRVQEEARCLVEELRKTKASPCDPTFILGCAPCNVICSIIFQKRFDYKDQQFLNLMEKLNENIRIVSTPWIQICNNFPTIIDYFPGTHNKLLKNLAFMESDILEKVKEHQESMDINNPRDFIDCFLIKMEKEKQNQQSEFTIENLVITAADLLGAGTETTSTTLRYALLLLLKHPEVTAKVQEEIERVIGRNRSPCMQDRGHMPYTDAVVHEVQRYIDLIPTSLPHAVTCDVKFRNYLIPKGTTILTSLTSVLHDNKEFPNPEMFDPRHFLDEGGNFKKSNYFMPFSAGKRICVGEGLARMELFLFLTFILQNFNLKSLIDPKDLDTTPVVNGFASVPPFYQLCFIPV
# CYP2C19 act = increases human CYP2C19 enzyme activity | recombinant CYP2C19, luciferin-H EGE luminescence; active compounds read high; 0 = fully inhibited enzyme, 1 = untreated enzyme | activation factor at 5 µM | 96,000 tested, under 10 active;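 active = activation factor of at least 2 at 5 µM in the primary screen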;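 note: 0 = wells with 2.5 mM tranylcypromine and 1 = vehicle-only wells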
# CYP2C9 activ = CYP2C9 (human) activation | activation factor at 5 µM | actives 1.4% (n = 96,000) | recombinant CYP2C9, luciferin-H conversion, luminescence; active compounds read high; factor 1 = untreated enzyme, 0 = blocked | P11712;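 active = activation factor of 2 or more for CYP2C9 at a 5 µM dose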;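 note: 0 = sulfaphenazole-blocked wells and 1 = vehicle-only wells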
# PostGolgi yeast = growth inhibition of a yeast mutant, post-Golgi transport screen; post-Golgi transport phenotypic cell assay; inhibition, % at 10 µM; actives 0.9% (n = 98,000); AID 739;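 note: yeast cells grown in 1536-well plates; yeast grown about 18 h at 30C before absorbance read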
# PostGolgi ctrl = yeast control strain growth, post-Golgi counter-screen; efflux-deficient yeast background strain, growth absorbance A615, 16 h; inhibition, % at 10 µM; actives 5% (n = 98,000); AID 738
# CYP2C9 inhib = inhibitors of human CYP2C9; CYP2C9 Supersomes, luciferin-H conversion, luminescence; inhibition, % at 5 µM; actives 20% (n = 96,000); AID 777;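 active = blocking of liver enzyme CYP2C9 beyond about 50% at 5 µM, limit read from the data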
# * = called active by the depositor; . = no result given. Cut-off read from the data, not from the text of the source, unless noted: active = inhibition above about 30%; inactive = the rest.
SMILES,CYP2C19 inh,CYP2C19 act,CYP2C9 activ,PostGolgi yeast,PostGolgi ctrl,CYP2C9 inhib
O=C(OCC#CCSc1nnc(-c2ccncc2)o1)c1cccs1,79*,0.2,0.2,-7,-9,78*
CSc1nc(N)nc(SC2C=CCCC2)c1C#N (centres undefined),14,0.9,0.8,4,15,21
Cc1ccc2nc(NC(=O)C3CCCN(S(=O)(=O)c4cccc5nsnc45)C3)sc2c1 (centres undefined),50,0.5,0.5,-4,17,52*
O=C(Nn1cnnc1)c1ccncc1,0,1,0.9,0,1,9
COc1ccc(-c2noc(N3CCC(C(=O)N4CCN(c5ccccn5)CC4)CC3)n2)cc1,49,0.5,0.6,-1,17,38
CCOC(=O)c1ccc(NC(=O)Nc2ccn(C)n2)cc1,20,0.8,0.9,-9,3,15
COc1ccc(OC)c(N(CC(=O)O)S(=O)(=O)c2ccc(OC)c(OC)c2)c1,3,1,0.9,4,1,10
CCOc1cc(C(=S)N2CCN(C)CC2)ccc1OCC(=O)N1CCOCC1,2,1,1,-9,6,0
Cc1ccc(CNC(=O)c2ccc(C#CC(C)(C)O)s2)cc1,5,1,0.8,7,8,22
CCCNc1nc2c(c(=O)n(C)c(=O)n2C)n1Cc1cccc(C)c1,58*,0.4,0.6,1,13,38
Cn1c(C2CC(=O)N(Cc3ccccc3)C2)nc2ccccc21 (centres undefined),76*,0.2,0.9,1,-3,14
CCN1C=C(C(=O)OC)C(c2cccc(C)c2)C(C(=O)OC)=C1,70*,0.3,0.3,9,18,74*
CCCNC(=O)NC(=O)COC(=O)c1ccc(OC)c(S(=O)(=O)N2CCCc3ccccc32)c1,37,0.6,0,-7,17,95*
Cc1ccc2c(c1)CN1CN2Cc2cc(C)ccc21,54*,0.5,0.6,-7,-2,42
CC(SCc1ccccc1)C(=O)NC1CCCC1 (centres undefined),83*,0.2,0.3,-4,2,74*
Cc1cccc(N2CCN(CCNC(=O)c3cc4c(s3)CS(=O)(=O)C4)CC2)c1C,48,0.5,0.5,16,-13,53*
O=C1CC(NCc2ccccc2F)C(=O)N1c1ccccc1 (centres undefined),72*,0.3,0.8,3,21,20
CCOC(=O)c1ccc(N2C(=O)c3n[nH]c(C)c3C2c2ccc(OC)cc2)cc1 (centres undefined),90*,0.1,0.1,1,5,93*
CCSc1nc2ccccc2n1CC(N)=O,.,.,.,-5,-1,.
COc1ccc(-c2noc(CCC(=O)NCc3cccnc3)n2)cc1,50*,0.5,0.3,13,-6,74*
O=C(NCCCN1CCOCC1)c1ccco1,0,1,1,-2,-4,-2
CCOc1ccc(S(=O)(=O)Nc2ccc3c(c2)OCO3)c2cccnc12,82*,0.2,0.6,18,2,38
COc1ccc(NC(=O)c2nnn(Cc3cccc(F)c3)c2N)c(OC)c1,18,0.8,1.6,-18,11,-62
CN1C(=O)CC(N2CCN(c3ccc(Cl)c(Cl)c3)CC2)C1=O (centres undefined),47,0.5,0.8,4,15,17
Cc1ccccc1C1C(C#N)=C2NC(=O)c3c(sc4c3CCCCC4)N2C2=C1C(=O)CC(C)(C)C2 (centres undefined),3,1,1.1,11,41*,-6
SMILES,CYP2C19 inh,CYP2C19 act,CYP2C9 activ,PostGolgi yeast,PostGolgi ctrl,CYP2C9 inhib
CN(C)S(=O)(=O)Nc1ccc(Oc2ccccc2)cc1,95*,0.1,0.1,3,9,85*
CCOc1ccccc1NC(=O)CN(Cc1ccccc1)S(C)(=O)=O,94*,0.1,0.6,0,14,42
Cc1ccc(C2/C(=C(/O)c3ccc(Cl)cc3)C(=O)C(=O)N2CC2CCCO2)o1 (centres undefined),-16,1.2,0.7,9,6,27
C#CCN1C(=O)C(O)(CC(=O)c2ccc(OC)c(OC)c2)c2ccccc21 (centres undefined),31,0.7,1,6,-10,1
Cc1ccnc(Sc2ncccc2[N+](=O)[O-])n1,-14,1.1,1.5,6,10,-46
COc1ccc(/C=N/NC(=O)Nc2cccc3nsnc23)c(OC)c1,0,1,0.9,7,-1,7
Cc1cc(Nc2ccc3ccccc3c2)n2ncnc2n1,-10,1.1,0.9,8,3,12
CC1(C)CC(=O)C2=C(C1)NC(=O)CC2c1ccc(N(CCC#N)CCC#N)cc1 (centres undefined),-7,1.1,1.1,-4,-7,-8
Cc1ccccc1N(CC(=O)NCc1ccc2c(c1)OCO2)C(=O)CCC(=O)Nc1ccccn1,50,0.5,0.5,5,2,49
COc1ccc(C(=O)N[C@H]2COC(C)(C)O[C@H]2c2ccccc2)cc1,-1,1,1,8,2,-3
CC1CCN(C(=O)CSc2nnc(-c3ccco3)o2)CC1,3,1,1.1,1,5,-6
CCOC(=O)c1cc(CC)sc1NC(=O)COC,25,0.8,0.2,2,11,84*
CCN(CCCNC(=O)CCNC(=O)Cn1ccc2ccccc2c1=O)c1ccccc1,68*,0.3,0.2,-3,6,77*
COc1ccc(-c2noc(CCC(=O)NC3CCCCC3)n2)cc1OC,87*,0.1,0.2,9,2,79*
CC(OC(=O)c1nsc(Cl)c1Cl)C(=O)NCc1ccc2c(c1)OCO2 (centres undefined),31,0.7,0.1,-1,-4,92*
CC1=C(C(=O)Nc2cccc(C)n2)C(c2ccc3c(c2)OCO3)C2=C(CC(c3ccco3)CC2=O)N1 (centres undefined),86*,0.1,0.1,13,-4,94*
Cn1cc(S(=O)(=O)N2CCc3ccccc3C2)c(=O)n(C)c1=O,20,0.8,1.2,1,-1,-16
Cc1sc2ncnc(Sc3nnnn3-c3ccccc3)c2c1C,56*,0.4,0.8,12,29,23
Brc1ccc(-c2noc(COc3ccc4ccccc4c3)n2)o1,14,0.9,1.1,-7,12,-12
COc1ccc(C(=O)Nc2cc(C)cc(C)c2)cc1S(=O)(=O)N1CCOCC1,26,0.7,1,0,-3,2
CC(C)CCn1nc(C(=O)OC(C)C(=O)NC(N)=O)c2ccccc2c1=O (centres undefined),37,0.6,0.3,2,3,67*
